Assay [1] concerns the target Regulator of G-protein signaling 4 (Homo sapiens) + Guanine nucleotide-binding protein G(o) subunit alpha (Homo sapiens) (UniProt P49798+P09471). Nature of the assay: small molecules altering RGS protein interactions with GNAO1 – biochemical, multiplexed beads, flow cytometry, RGS4/7/8/16/19, primary screen (AID 1504).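 Also: fluorescently labeled Galpha-o bound to GDP with aluminium fluoride binding biotinylated RGS beads.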 The note with it: multiplexed bead flow cytometry, at 10 µM.

Assay [2] has as its target GTPase HRas (Homo sapiens) (UniProt P01112). Nature of the assay: blockade of GTP loading onto mutant Ras – biochemical, activated mutant, multiplex bead flow cytometry, dose response (AID 1341;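 active = dose-response curve with midpoint inside the tested range, moderate steepness, significant amplitude and little compound fluorescence or bead-attachment interference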;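 also: GST-tagged constitutively activated Ras mutant immobilized on beads and multiplexed with other GTPases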). The settings on record: bead-based flow cytometry, Bodipy-FL-GTP binding; series mostly up to 100 µM.
Assay [3] addresses Ras-related C3 botulinum toxin substrate 1 (Homo sapiens) (UniProt P63000). Nature of the assay: inhibition of wildtype Rac1 nucleotide loading – biochemical, multiplex bead flow cytometry, dose response (AID 1340;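 active = dose curve with midpoint inside tested range, moderate steepness, plateau gap beyond fit error, low compound glow and bead-link interference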). The settings on record: GST-Rac1 beads, Bodipy-FL-GTP binding; at 100 µM (top of the series) unless noted.
Assay [4] is described as follows: yeast TOR reporter LAP4-GFP level changes – cell-based, second cherry pick, flow cytometry, confirmation (AID 2621;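 active = GFP signal as percent of the solvent control above about 150%, meaning raised reporter expression, limit read from the data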;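 also: ratio of well median GFP fluorescence to plate DMSO mean so 100% = DMSO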). The note with it: S. cerevisiae LAP4-GFP strain, 3 h, at 10 µM, stronger effect = higher value.
Assay [5] in a line: TOR pathway reporter MEP2-GFP, hit retest – S. cerevisiae, flow cytometry GFP, second cherry picks, confirmation (AID 2622;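 active = GFP signal above 150% of the solvent control wells, that is a rise of more than half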;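 also: median channel GFP fluorescence of all gated yeast cells per well; ratio of median GFP to plate DMSO average so 100% = DMSO level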). The settings on record: S. cerevisiae MEP2-GFP strain, 3 h, at 10 µM, stronger effect = higher value.
Assay [6] is described as follows: retest of hits on RPL19A-GFP strain – cell-based, S. cerevisiae, flow cytometry, second cherry pick, confirmation (AID 2623;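 active = under 65% GFP response relative to DMSO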;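 also: median GFP channel fluorescence per well over the all cells gate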). The note with it: 3 h, at 10 µM, stronger effect = lower value, 100% means same as DMSO wells.
Assay [7] is described as follows: yeast TOR pathway CIT2-GFP reporter modulation – flow cytometry, second cherry pick, single plex, confirmation (AID 2624;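 active = GFP response vs DMSO above about 150%, limit read from the data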;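 also: median green fluorescence per well over all gated yeast cells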). The note with it: S. cerevisiae CIT2-GFP strain, 3 h, at 10 µM, stronger effect = higher value, DMSO control wells read 100%.
Assay [8] can be described thus: yeast AGP1-GFP fluorescence change, single-dose confirmation – cell-based, flow cytometry, S. cerevisiae, cherry pick set 2 (AID 2643;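 active = over 150 percent of DMSO response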;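 also: median GFP channel fluorescence over all cells without mother daughter split; sample median GFP divided by mean DMSO control so 100% equals DMSO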). The note with it: S. cerevisiae AGP1-GFP strain, 3 h, at 10 µM, stronger effect = higher value.
Assay [9] in a line: yeast AGP1-GFP fluorescence change, single-dose – cell-based, flow cytometry, S. cerevisiae, cherry picks, confirmation (AID 2273;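 active = GFP response above 150% of the DMSO level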;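 also: median GFP channel fluorescence over the whole cell population gate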). The note with it: S. cerevisiae AGP1-GFP strain, 3 h, at 10 µM.
For assay [10], the target named is Integrin beta-1 (Homo sapiens) + Integrin alpha-4 (Homo sapiens) (UniProt P13612+P05556). The experiment in a line: alpha4beta1 integrin LIBS antibody binding reduction – U937 cells, HUTS-21 mAb, flow cytometry, validation set, VLA-4 allosteric modulator project, pilot screen (AID 2674;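 active = inhibition above 50%, about 3 SD of the validation set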;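 also: antibody binding induced by the VLA-4 ligand LDV present at three times its Kd; 0% = LDV ligand with antibody and no compound and 100% = antibody without LDV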). The note with it: HUTS-21 LIBS mAb binding, at 6.7 µM, stronger effect = higher value, binding induced by LDV ligand.
Integrin beta-1 (Homo sapiens) + Integrin alpha-4 (Homo sapiens), sequence (P05556 whole entry, looked up): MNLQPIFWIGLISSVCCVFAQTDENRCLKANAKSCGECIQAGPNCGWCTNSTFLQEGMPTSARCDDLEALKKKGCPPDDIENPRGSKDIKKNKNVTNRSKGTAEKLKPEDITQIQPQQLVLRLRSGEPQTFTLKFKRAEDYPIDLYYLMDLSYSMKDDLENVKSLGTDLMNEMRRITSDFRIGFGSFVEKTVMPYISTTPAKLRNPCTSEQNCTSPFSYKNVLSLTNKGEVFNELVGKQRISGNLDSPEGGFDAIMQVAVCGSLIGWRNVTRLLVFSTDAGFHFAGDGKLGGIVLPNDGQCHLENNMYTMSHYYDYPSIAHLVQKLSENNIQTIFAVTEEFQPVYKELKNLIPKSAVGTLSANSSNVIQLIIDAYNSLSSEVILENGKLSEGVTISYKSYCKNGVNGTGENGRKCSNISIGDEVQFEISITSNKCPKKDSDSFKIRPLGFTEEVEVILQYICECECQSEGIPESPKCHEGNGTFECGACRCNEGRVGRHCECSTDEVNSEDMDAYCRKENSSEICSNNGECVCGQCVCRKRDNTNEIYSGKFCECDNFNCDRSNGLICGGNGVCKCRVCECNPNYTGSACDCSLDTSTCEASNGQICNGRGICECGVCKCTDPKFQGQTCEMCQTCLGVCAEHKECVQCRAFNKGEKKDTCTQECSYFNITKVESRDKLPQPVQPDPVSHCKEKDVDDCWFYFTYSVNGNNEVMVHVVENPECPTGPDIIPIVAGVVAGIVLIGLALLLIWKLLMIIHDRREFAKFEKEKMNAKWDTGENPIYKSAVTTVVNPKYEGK
Integrin beta-1 (Homo sapiens) + Integrin alpha-4 (Homo sapiens), sequence (P13612 whole entry, looked up): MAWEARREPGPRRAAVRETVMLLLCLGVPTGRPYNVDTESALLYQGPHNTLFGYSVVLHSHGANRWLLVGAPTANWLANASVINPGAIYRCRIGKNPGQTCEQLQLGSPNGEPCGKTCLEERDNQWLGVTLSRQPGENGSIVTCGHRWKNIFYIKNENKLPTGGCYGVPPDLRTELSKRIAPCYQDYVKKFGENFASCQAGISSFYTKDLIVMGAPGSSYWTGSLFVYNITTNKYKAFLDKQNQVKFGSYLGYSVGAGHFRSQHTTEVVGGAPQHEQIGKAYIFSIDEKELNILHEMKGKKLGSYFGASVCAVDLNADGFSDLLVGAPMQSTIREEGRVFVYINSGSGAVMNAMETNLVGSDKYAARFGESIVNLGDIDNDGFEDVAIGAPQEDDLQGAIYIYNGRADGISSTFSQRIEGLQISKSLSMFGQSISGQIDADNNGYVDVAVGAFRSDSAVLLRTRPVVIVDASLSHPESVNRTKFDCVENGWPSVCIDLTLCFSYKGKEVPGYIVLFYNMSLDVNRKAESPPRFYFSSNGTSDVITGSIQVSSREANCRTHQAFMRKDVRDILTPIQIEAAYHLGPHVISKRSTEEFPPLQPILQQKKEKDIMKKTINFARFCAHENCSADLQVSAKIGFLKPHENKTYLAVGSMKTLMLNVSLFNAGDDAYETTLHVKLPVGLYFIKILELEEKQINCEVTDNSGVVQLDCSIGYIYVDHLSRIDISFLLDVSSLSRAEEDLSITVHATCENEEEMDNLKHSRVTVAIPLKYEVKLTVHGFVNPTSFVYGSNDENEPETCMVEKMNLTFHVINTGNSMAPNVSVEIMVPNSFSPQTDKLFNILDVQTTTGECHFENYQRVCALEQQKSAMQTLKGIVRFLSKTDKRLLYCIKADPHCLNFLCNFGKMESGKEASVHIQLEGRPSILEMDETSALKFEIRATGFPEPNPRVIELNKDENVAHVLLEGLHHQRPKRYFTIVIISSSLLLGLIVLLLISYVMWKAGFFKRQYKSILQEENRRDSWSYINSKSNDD

Assay [11] is described as follows: calorie-restriction mimetic ROS inhibitors, yeast – validation compound set, pilot screen (AID 2706;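 active = superoxide response below 65% of plate, a cut near 3 SD across the whole screen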;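 also: yeast exposed to compound for one week at 30 degrees C before staining; 100% = mean of all compound wells on the same plate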). The settings on record: S. cerevisiae aging, superoxide DHE fluorescence; at 10 µM; stronger effect = lower value.
Assay [12] addresses Beta-adrenergic receptor kinase 1 (Homo sapiens) (UniProt P25098). The experiment in a line: GRK2 binders displacing RNA aptamer, biochemical, validation, human GRK2, bead flow cytometry (AID 488806;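 active = aptamer binding inhibition above 30%, about 3 SD of noise from non-fluorescent compounds; inactive = inhibition at or below 30%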). The note with it: bead-bound GRK2, FAM-aptamer displacement, at 10 µM, stronger effect = higher value.
Assay [13] deals with Beta-2 adrenergic receptor (Homo sapiens) (UniProt P07550). The experiment in a line: agonist-induced loss of surface beta2AR – cell-based, FAP fluorogen, flow cytometry, validation set, pilot screen (AID 504459;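 active = percent response above 42, roughly 3 SD of non-fluorescent test compounds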;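 also: agonist-driven loss of surface beta2AR via internalization measured by FAP dye flow cytometry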). The settings on record: Am2.2-beta2AR cells, at 10 µM, stronger effect = higher value.
Beta-2 adrenergic receptor (Homo sapiens), sequence (P07550 whole entry, looked up): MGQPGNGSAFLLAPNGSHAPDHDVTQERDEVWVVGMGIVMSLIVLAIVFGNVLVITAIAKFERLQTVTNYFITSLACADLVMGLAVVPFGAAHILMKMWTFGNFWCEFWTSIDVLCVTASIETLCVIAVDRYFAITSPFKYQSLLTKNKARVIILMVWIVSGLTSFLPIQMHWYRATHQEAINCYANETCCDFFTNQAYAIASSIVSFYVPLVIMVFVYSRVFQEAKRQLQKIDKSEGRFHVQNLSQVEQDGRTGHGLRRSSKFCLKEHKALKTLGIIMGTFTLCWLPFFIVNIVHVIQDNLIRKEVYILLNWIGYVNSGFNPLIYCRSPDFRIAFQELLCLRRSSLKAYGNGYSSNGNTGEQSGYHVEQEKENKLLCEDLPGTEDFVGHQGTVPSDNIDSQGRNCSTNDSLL
Assay [14] addresses AP-2 complex subunit beta (Homo sapiens) (UniProt P63010). The experiment in a line: beta-arrestin/AP2 interaction blockers – biochemical, validation set, GST-AP2 beads, flow cytometry, pilot screen (AID 504541;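 active = inhibition above 54%, about 3 SD of non-fluorescent compounds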;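 also: AP2 carries R879A mutation and is captured from E. coli lysate; bead-bound FITC arrestin peptide fluorescence measuring arrestin peptide binding to AP2; 0% = DMSO wells and 100% = excess unlabeled arrestin peptide control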). The note with it: FITC arrestin peptide, at 10 µM, stronger effect = higher value, AP2 beta2 appendage fragment, R879A mutant.
Assay [15] can be described thus: cytosolic pH regulators acting via V-ATPase – S. cerevisiae, pHLuorin, HTS validation (AID 504600; in the data active = response above about 15%;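 also: plate controls were DMSO for no effect and reference compound for full effect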). The settings on record: V-ATPase proton transport, at 10 µM, stronger effect = higher value.
Assay [16] concerns anti-desmoglein-3 scFv antibody binding to human DSG3. The experiment in a line: blockers of pathogenic pemphigus antibody–desmoglein-3 binding – biochemical, validation compound set, bead-based, flow cytometry, pilot screen (AID 588368;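 active = binding below the plate cutoff, the plate median minus 3 SD, with a reading above zero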;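 also: signal is the median channel fluorescence of bead-bound GFP antibody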). The note with it: Protein G beads, DSG3-Fc, scFv-GFP binding, at 10 µM, stronger effect = lower value.
A short description of assay [17]: Nile Red efflux blockade in pump-expressing yeast – validation compound set, multiplex, phenotypic, pilot screen (AID 588506;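 active = efflux inhibition above 0.42, the validation set average plus 4 SD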;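 also: Nile Red retained in cells so higher fluorescence means more efflux inhibition; 0 = negative control wells and 1 = enniatin B 25 µM full block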). The note with it: S. cerevisiae pump-expressing triplex, Nile Red efflux flow cytometry; at 10 µM; stronger effect = higher value; the pumps come from Candida albicans.
Assay [18] has as its target ATP-binding cassette sub-family B member 6 (Homo sapiens) (UniProt Q9NP58). The experiment in a line: blockers of ABCB6-driven porphyrin uptake – K562-ABCB6 cells, flow cytometry, validation set, pilot screen (AID 588550;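 active = inhibition above the screen-wide mean plus 3 SD, about 51%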;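 also: 0% = DMSO wells and 100% = benzethonium chloride 70 µM positive control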). The note with it: K562-ABCB6 porphyrin accumulation, 1 h, at 10 µM, stronger effect = higher value.
The nature of assay [19]: AML differentiation inducers, ER-HoxA9 marrow cells – cell-based, GFP/MAC1 double positive, flow cytometry, validation set, primary screen (AID 588685;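 active = differentiation response of at least 50%, scaled between solvent and reference control, from cells with both markers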;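 also: compound exposure lasts four days before antibody staining and flow analysis; 0% = DMSO wells and 100% = 5 µM fulvestrant positive control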). The note with it: stronger effect = higher value, normalized: vehicle 0, fulvestrant 100.

The text below walks through data of PubChem BioAssay.

For some assays here: Potency and affinity values are given separately. The list shows a part of the results. Active and inactive are the calls of the source. Unless noted, no rule for the calls is given here.

Regulator of G-protein signaling 4 (Homo sapiens) + Guanine nucleotide-binding protein G(o) subunit alpha (Homo sapiens), sequence (P09471 whole entry, looked up): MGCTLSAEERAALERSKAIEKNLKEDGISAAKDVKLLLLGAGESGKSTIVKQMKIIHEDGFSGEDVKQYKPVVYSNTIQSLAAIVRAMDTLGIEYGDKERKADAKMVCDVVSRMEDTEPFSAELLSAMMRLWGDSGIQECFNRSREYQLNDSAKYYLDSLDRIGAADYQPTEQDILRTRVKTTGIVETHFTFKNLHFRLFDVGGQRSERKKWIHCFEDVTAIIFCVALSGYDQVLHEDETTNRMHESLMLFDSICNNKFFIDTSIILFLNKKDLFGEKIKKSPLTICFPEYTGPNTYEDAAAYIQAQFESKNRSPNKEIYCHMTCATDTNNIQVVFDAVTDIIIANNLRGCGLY
Regulator of G-protein signaling 4 (Homo sapiens) + Guanine nucleotide-binding protein G(o) subunit alpha (Homo sapiens), sequence (P49798 whole entry, looked up): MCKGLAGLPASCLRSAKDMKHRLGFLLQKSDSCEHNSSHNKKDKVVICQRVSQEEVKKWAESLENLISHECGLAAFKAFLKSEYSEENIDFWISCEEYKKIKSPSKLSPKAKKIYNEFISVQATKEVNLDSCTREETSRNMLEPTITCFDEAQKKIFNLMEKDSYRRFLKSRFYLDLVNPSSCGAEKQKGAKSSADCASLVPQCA
AP-2 complex subunit beta (Homo sapiens), sequence (P63010 whole entry, looked up, the tested form may be a part, one chain of several): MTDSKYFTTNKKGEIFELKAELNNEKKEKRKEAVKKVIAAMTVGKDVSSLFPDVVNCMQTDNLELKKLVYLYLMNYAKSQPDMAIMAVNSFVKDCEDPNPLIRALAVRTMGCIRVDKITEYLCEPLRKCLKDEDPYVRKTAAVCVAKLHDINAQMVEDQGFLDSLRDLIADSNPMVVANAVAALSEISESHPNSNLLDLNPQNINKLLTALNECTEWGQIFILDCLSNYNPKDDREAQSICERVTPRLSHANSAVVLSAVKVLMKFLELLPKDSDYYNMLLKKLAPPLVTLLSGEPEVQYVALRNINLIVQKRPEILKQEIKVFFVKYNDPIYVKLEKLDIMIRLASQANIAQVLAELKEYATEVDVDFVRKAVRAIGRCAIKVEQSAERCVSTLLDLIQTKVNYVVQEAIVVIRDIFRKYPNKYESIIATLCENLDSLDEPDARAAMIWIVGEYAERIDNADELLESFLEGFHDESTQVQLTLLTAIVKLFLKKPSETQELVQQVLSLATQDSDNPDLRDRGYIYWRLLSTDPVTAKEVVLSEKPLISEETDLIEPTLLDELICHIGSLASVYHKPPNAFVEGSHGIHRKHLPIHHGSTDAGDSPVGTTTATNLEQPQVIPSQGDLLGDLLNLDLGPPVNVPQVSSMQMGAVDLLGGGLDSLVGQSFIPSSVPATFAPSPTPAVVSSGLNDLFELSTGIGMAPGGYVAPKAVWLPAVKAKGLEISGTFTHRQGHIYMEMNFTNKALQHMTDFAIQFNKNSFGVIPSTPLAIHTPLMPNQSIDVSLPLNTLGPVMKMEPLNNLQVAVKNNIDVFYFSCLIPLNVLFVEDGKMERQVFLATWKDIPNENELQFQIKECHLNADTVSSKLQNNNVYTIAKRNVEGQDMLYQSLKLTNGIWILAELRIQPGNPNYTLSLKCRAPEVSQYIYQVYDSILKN
Beta-adrenergic receptor kinase 1 (Homo sapiens), sequence (P25098 whole entry, looked up): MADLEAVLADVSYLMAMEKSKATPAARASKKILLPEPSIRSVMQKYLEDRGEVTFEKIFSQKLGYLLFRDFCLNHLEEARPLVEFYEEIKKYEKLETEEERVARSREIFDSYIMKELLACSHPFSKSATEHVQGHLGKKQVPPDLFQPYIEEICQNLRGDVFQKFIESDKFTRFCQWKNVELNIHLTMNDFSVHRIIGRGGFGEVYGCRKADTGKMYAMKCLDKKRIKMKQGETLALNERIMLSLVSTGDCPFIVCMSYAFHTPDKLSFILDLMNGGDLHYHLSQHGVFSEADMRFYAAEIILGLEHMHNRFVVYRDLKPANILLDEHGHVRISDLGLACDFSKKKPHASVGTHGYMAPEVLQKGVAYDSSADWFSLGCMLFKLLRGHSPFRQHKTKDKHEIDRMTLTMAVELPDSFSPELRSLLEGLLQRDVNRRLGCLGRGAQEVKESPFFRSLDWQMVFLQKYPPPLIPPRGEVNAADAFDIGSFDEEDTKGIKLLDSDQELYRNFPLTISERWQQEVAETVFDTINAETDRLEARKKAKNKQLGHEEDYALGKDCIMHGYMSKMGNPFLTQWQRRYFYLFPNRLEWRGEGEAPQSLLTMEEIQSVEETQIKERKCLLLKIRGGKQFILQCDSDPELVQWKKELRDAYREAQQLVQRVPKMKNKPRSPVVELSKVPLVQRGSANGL

As for `O=C(NC1CC1)c1ccc2c(c1)NC(=O)c1ccccc1S2`, in assay [1], the RGS4–Galpha-o binding response was 113% (active).
On the same count and under the same terms, the value for `C/C(=N\NS(=O)(=O)c1ccc(Br)cc1)c1cccs1` was 120% (active); that for `C/C(=C/C(=O)N1CCN(C)CC1)C(=O)O` was 109% (active); that for `CSc1ccc(CN2C(=O)NC3(CCCCCC3)C2=O)cc1` was 106% (active).
The same measure, in the same setting: the value for `COc1ccc(C(=O)NNc2cc(C)nc(NNC(=O)c3ccc(OC)cc3)n2)cc1` was 79.6% (active); that for `Cc1c(CN2CCCC(C(=O)c3cccc(Cl)c3)C2)c(=O)n(-c2ccccc2)n1C` (stereo not given) was 107% (active).
The same measure, in the same setting: the value for `O=C(Nc1cccc(F)c1)c1coc(=O)c(Br)c1` was 83.8% (active).
As to `CN(C)S(=O)(=O)Oc1ccccc1C(=O)Nc1ccccc1Cl`, the RGS4–Galpha-o binding response in [1] was 114% (active).
Still for that read-out and setting: the value for `CCOc1ccc(NC(=O)CSc2nc3ccccc3c(=O)n2Cc2cccs2)cc1` was 84.3% (active); that for `CCC(=O)Nc1c(S(=O)(=O)c2ccccc2)c2nc3ccccc3nc2n1Cc1ccccc1` was 89.8% (active); that for `Cc1ccc(-n2c(SCC(=O)Nc3ncc(Cl)cc3Cl)nc3ccccc32)cc1` was 86.2% (active).
Same read-out and setting: the same measure for `CC(C)(C)NC(=O)c1cccc(NC(=O)Cc2ccc(Br)cc2)c1`: 79.3% (active); for `CCOC(=O)c1oc2c(CN3CCN(C)CC3)c(O)ccc2c(=O)c1-c1ccc(Br)cc1`: 132% (active).
With `O=[N+]([O-])C(=c1ccc2c(c1)N1C3=C(CCCC3)CC3CCCCC31N=2)[N+](=O)[O-]` (stereo not given), in [1], the RGS4–Galpha-o binding response was 80.6% (active).
Still for that read-out and setting: the same measure for `CCCn1c(C)cc(C(=O)COC(=O)c2c(C)nn(-c3ccccc3)c2C)c1C`: 76.2% (active).
Still for that read-out and setting: the same measure for `CN(CC(=O)NC1CCCCC1)S(=O)(=O)c1cccc2cccnc12`: 110% (active); for `Cc1ccccc1NC(=S)N(CCCN1CCOCC1)Cc1cccs1`: 105% (active).
On to `O=C(O)/C=C/c1cn(Cc2ccccc2)nc1-c1cccs1`, for which the molecule was classed as inactive in [2].
In [3], `Cc1ccccc1N(CC(=O)N/N=C/c1ccccc1Cl)C(=O)c1ccccc1` registered a GTP binding signal, raw median fluorescence (lower = inhibition) (MCF (arbitrary fluorescence units)) of 212.
As for `Oc1ccc(-c2onc3ccc(Cl)cc23)cc1`, in assay [1], the RGS4–Galpha-o binding response was 118% (active).
The same measure, in the same setting: the same measure for `CC(=O)c1ccc(NC(=S)NC(=O)CC(C)C)cc1`: 91.6% (active); for `CC(NC(=O)COC(=O)C1CCN(S(=O)(=O)c2ccccc2C(F)(F)F)CC1)c1ccccc1` (stereo not given): 118% (active); for `CN(C)CCN=c1cc(-c2ccccc2)oc2ccc(Cl)cc12`: 110% (active).
As to `CCN(CC)S(=O)(=O)c1cccc(-c2n[nH]c(=S)n2/N=C/c2ccc(C(=O)OC)cc2)c1`, the RGS4–Galpha-o binding response in assay [1] is 108% (active).
Turning to `CCC(=O)N1CCC(C(N)=O)(N2CCCCC2)CC1`, the RGS4–Galpha-o binding response in assay [1] is 133% (active). The GFP response vs DMSO in [4] is 99% (inactive); in [5], 102% (inactive); in [6] it was 99.8% (inactive); in [7], 104% (inactive). In assay [8], the percent response vs DMSO is 99.4% (inactive).
As to `O=C(CN1CCOCC1)Nc1ccccc1`, in [1], the RGS4–Galpha-o binding response was 115% (active).
For the molecule `COc1ccc(-c2nn(-c3ccccc3)cc2C(=O)Nc2nccs2)cc1OC`, the RGS4–Galpha-o binding response in assay [1] was 90.3% (active).
`O=C(Nc1ccccc1)c1cc2ccccc2[nH]1`: the RGS4–Galpha-o binding response in [1] is 90.3% (active).
Still for that read-out and setting: the value for `O=C(Nc1cccc(-c2nc3ccccc3[nH]2)c1)c1ccc(C(=O)Nc2cccc(-c3nc4ccccc4[nH]3)c2)cc1` was 132% (active); that for `CN(C)CCNC(=O)/C(=C/c1cccc([N+](=O)[O-])c1)NC(=O)c1ccccc1` was 119% (active).
Same read-out and setting: the same measure for `CC(C)Cc1nc(Nc2ccc(S(=O)(=O)N3CCCC3)cc2)c2nnn(Cc3ccccc3)c2n1`: 135% (active).
Same read-out and setting: the same measure for `CCOC(=O)C1=C(c2ccccc2)N=C2SCC(=O)N2C1c1ccc(O)c(OC)c1` (stereo not given): 121% (active).
As to `NC(=O)Cc1ccc2sc(-c3ccccc3)nc2c1`, the RGS4–Galpha-o binding response in assay [1] is 94.3% (active).
The same measure, in the same setting: the same measure for `Cc1ccccc1CS(=O)(=O)CC1(O)CCN(C(=O)c2cccc(C(F)(F)F)c2)CC1`: 110% (active).
For `O=[N+]([O-])c1cccc2cn[nH]c12`, in assay [9], the GFP response, % of DMSO was 105% (inactive). The results for the inhibition in [10], in [14] and in assay [18] were -13.9% (inactive), 49.7% (inactive) and 0% (inactive), respectively. Moreover, in [11], the superoxide response (% of plate) is 117% (inactive). Moreover, in assay [12], the aptamer binding inhibition was 0% (inactive). Besides, the values for the response in [13] and in assay [15] were -10.1% (inactive) and -6.22% (inactive), respectively. In assay [16], the binding (% of control) was 93.6% (inactive). Also, the efflux inhibition (fraction of control) in [17] was 0.3 (inactive). In addition, the differentiation response in assay [19] was 3.28% (inactive).
